USP30 block = human USP30 deubiquitinase inhibition; Q70CQ3; purified USP30, Ub-rhodamine cleavage fluorescence; inhibition, % at 25 µM; actives 5.3% (n = 47,000); AID 1645860
USP28 inh = blocks human USP28 ubiquitin-rhodamine cleavage. Q96RU2. purified USP28, Ub-rhodamine cleavage fluorescence, 30 min. inhibition, % at 25 µM. actives 3% (n = 47,000). AID 1645857
Target sequence (Q96RU2 whole entry, looked up): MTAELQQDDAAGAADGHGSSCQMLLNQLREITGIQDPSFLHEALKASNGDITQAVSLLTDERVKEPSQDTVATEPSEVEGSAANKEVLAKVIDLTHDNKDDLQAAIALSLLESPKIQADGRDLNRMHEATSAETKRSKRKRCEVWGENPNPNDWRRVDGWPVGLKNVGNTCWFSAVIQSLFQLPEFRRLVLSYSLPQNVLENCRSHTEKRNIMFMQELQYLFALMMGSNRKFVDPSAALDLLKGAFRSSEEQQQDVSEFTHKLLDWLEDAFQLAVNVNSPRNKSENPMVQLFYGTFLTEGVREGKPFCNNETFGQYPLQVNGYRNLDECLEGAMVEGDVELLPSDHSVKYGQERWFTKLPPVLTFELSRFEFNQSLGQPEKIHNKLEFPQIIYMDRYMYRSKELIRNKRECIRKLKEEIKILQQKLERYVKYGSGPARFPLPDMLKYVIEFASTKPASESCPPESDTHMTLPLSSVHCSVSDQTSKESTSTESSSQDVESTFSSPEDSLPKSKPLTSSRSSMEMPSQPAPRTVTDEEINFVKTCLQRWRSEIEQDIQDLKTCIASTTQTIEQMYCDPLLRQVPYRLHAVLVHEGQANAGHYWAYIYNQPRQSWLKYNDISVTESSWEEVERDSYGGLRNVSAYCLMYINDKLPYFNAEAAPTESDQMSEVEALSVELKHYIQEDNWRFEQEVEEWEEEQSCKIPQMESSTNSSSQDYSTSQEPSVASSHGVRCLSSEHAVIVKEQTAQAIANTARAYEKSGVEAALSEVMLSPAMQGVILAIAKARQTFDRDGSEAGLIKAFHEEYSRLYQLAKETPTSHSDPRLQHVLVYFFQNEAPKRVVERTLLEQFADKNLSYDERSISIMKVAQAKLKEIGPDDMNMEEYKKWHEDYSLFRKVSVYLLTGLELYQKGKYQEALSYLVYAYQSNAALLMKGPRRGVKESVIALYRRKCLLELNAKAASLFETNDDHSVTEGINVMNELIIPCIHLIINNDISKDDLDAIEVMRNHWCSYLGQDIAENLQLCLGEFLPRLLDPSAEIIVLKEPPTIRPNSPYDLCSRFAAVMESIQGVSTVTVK
* = called active by the depositor. In the library only some 7% were active in any assay of this set; here they are far more common. No stated cut-off is given here; in the data, active means inhibition above about 30%; inactive means the rest.

SMILES	USP30 block	USP28 inh
Cc1cc(C)cc(C(=O)NCc2ccc(N3CCOCC3)nc2)c1	0	7
COc1ccc(CNC(=O)Cn2c(=O)cc(-c3ccccc3)c3c(C)nn(-c4ccccc4)c32)cc1	31*	14
c1ccc(-c2cnc([C@@H]3COCCN3Cc3ncc[nH]3)[nH]2)cc1	-22	12
Fc1ccc(-c2nc(-c3cnccn3)no2)c(Cl)c1	36*	12
Cc1cccc(S(=O)(=O)NCc2csc(C)n2)c1	27	15
CC(NC(=O)Cc1cc(-c2ccc(F)cc2)on1)c1ccccc1 (stereo not given)	21	6
COc1cc(-c2nc3sc4c(c3c(=O)[nH]2)CCCC4)cc(OC)c1O	-183	-24
CCOc1ccccc1C1C2CCCCC2(O)CCN1C(=O)/C=C/c1cc(OC)c(OC)c(OC)c1 (stereo not given)	-19	-8
COc1ccc(Cn2c(N3CCCCC3)nc3c2c(=O)n(C)c(=O)n3C)cc1	26	11
O=C1C=C(O)c2c(O)cccc2C1=O	-28	51*
Cc1nn(-c2nc3ccccc3o2)c2c1C(c1ccc(F)cc1)CC(=O)N2 (stereo not given)	25	10
COc1ccc(-c2ocnc2C(=O)NCc2cccc(OC)c2)cc1	23	44*
Cc1cc(=O)[nH]c(N2CCN(CC(=O)N3CCCC(C)C3)CC2)n1 (stereo not given)	10	15
CCN(CC)c1ccc(NC(=O)c2cc(=O)[nH]c3ccccc23)cc1	-26	-12
CC1CCN(S(=O)(=O)c2cccn(CC(=O)N3CCc4ccccc43)c2=O)CC1	-74	-16
CC(NCC(=O)Nc1cc(S(=O)(=O)N2CCCCCC2)ccc1Cl)c1ccccc1 (stereo not given)	43*	17
C=Cc1ccc(Cn2c(C(=O)O)c(CNC(C)CCc3ccccc3)c3ccccc32)cc1 (stereo not given)	12	27
Cc1nn2c(N)c(C#N)cnc2c1-c1cccc(C(F)(F)F)c1	-86	-21
O=C(O[C@@H]1C[C@H]2C(=O)N[C@H](Cc3ccccc3)C(=O)N2C1)c1ccccc1	11	3
COc1cc(OC)c2c(c1)C(=O)C1=C(COC(C)(O)C1)C2=O (stereo not given)	-16	37*
COc1ccc(N2CCn3c(SCC(=O)Nc4cc(C)cc(C)c4)nnc32)cc1	35*	-6
CCOC(=O)N1CCC(NC(=O)c2sc(-c3ccc(F)cc3)nc2C)CC1	19	16
CCOc1cc2c(cc1OCC)C(c1ccc(OC)cc1)N(c1ccc(OC)c(Cl)c1)C(=O)C2 (stereo not given)	-8	0
CC(C)CCn1c(=O)c2ccccc2n2c(CCC(=O)NCc3cccnc3)nnc12	19	3
O=C(c1cccnc1)N1CCCc2ccc(NS(=O)(=O)c3ccc(F)cc3)cc21	-73	-10
SMILES	USP30 block	USP28 inh
COc1ccccc1OCCNC(=O)c1cc(C2CC2)nc2c1cnn2C(C)C	10	61*
Cc1cc2cc3c(cc2n2c(=O)n(CCN4CCCC4)nc12)OCO3	42*	10
CC(C(=O)Nc1cccc(F)c1)C1CCN(C(=O)Nc2ccccc2)CC1 (stereo not given)	4	-6
CC1CC(=O)Nc2ccccc2N1S(=O)(=O)c1ccc(C#N)cc1 (stereo not given)	55*	21
CC(=O)N1CCOc2cc(S(=O)(=O)N3CCCC3c3cc(C)no3)ccc21 (stereo not given)	20	52*
CC(C)(C)C(=O)N1CCC(Cc2cc(-c3cncc(C(=O)O)c3)ncn2)C1 (stereo not given)	-26	-4
COc1cccc(-c2cc(NC=O)c3ncc(-c4cnn(C)c4)n3c2)c1	-393	-99
CC(C)(C)NC(=O)CN1C(=O)COc2cc(S(=O)(=O)N3CCCC3)ccc21	-8	4
Cc1ccccc1C(=O)c1cccn1CC(=O)NC1CCCC1	-52	-6
COc1ccc(-c2ocnc2C(=O)Nc2ccccc2F)cc1OC	81*	27
CCCCCn1c(=O)[nH]c2cc(C(=O)NCCCN3CCN(c4cccc(Cl)c4)CC3)ccc2c1=O	-5	-8
O=C(CSc1nc2ccccc2[nH]1)Nc1cccc2c1OCCO2	-38	41*
CCOc1ccc(-n2c(SCC(=O)Nc3ccc(C)cc3)nnc2-c2c[nH]c3ccccc23)cc1	56*	18
Cc1ccc(-c2noc(C3CCN(C(=O)Nc4cc(C)cc(C)c4)CC3)n2)cc1	6	-9
Clc1ccccc1CSc1nnc(C2CCCCC2)n1Cc1ccccc1	57*	23
COc1ccccc1CNS(=O)(=O)c1c(C)[nH]c(C)c1-c1nc(C)no1	1	2
c1ccc(OCc2nc(-c3ccn4cnnc4c3)no2)cc1	-40	24
Nc1c(-c2nc3ccccc3[nH]2)c2nc3ccccc3nc2n1Cc1cccc(Cl)c1	-14	36*
CN(C)C(=O)C1CN(Cc2ccccn2)CCN(S(C)(=O)=O)C1 (stereo not given)	12	8
Cc1cc(C)n2cc(-c3ccc4ccccc4c3)c(C#N)c2n1	-9	1
O=C(Nc1ccccn1)N1C[C@@H]2c3nccn3-c3ccccc3[C@@H]2C1	34*	9

Assay outcomes from PubChem BioAssay.
